Screening results: PubChem, The Scripps Research Institute Molecular Screening Center
HTRA1 inhibitor = HTRA1 (human) protease inhibition | Q92743 | recombinant HTRA1, FP-rhodamine activity-based probe, fluorescence polarization | inhibition, % at 5.96 µM | 340,000 tested, 0.5% active | AID 504803; in the data active = inhibition above about 36%;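 note: 0% = enzyme with DMSO and 100% = wells lacking enzyme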
PAFAH1B3 inh = PAFAH1B3 (human) inhibition; 340,000 tested, 0.28% active; inhibition, % at 3.39 µM; Q15102; AID 492972; recombinant PAFAH1B3, FP-rhodamine probe, fluorescence polarization;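 active = inhibition above the screen-wide average of all tested compounds plus 3 SD, cut at about 25% in these data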;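 note: 0% = enzyme with DMSO only and 100% = wells lacking PAFAH1B3 protein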
DAGLB inh = diacylglycerol lipase beta (human) inhibition; Q8NCG7; HEK293T DAGLB membrane lysate, EnzChek fluorogenic substrate; inhibition, % at 5.17 µM; 340,000 tested, 0.059% active; AID 504411; in the data active = inhibition above about 34%;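 note: 0% = enzyme with vehicle and 100% = wells lacking enzyme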
Target sequence (Q8NCG7 whole entry, looked up): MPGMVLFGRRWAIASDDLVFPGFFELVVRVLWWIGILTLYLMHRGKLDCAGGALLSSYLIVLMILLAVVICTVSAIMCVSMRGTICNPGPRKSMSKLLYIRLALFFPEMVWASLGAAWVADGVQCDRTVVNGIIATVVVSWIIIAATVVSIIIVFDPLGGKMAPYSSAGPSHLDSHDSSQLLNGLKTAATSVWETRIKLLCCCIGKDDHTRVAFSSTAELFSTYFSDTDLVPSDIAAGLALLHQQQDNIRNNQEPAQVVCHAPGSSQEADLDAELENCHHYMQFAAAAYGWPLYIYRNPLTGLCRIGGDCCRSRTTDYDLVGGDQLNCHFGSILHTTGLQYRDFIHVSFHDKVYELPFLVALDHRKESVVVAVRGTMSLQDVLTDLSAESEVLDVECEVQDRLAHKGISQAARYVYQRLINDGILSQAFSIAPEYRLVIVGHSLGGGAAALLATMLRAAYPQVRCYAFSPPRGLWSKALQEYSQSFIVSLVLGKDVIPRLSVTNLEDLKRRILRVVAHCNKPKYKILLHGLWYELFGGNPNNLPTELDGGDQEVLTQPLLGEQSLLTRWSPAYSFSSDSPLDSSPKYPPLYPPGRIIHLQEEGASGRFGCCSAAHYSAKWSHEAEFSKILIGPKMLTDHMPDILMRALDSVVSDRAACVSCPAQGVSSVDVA
PAFAH2 FP inh = PAFAH2 (human) inhibition; 340,000 tested, 0.99% active; inhibition, % at 3.39 µM; recombinant PAFAH2, FP-rhodamine activity probe, fluorescence polarization; Q99487;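 active = inhibition above the mean over all tested compounds plus 3 SD, cut at about 30% in these data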;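 note: inhibitors block probe labeling of enzyme so polarization drops; 0% = enzyme with DMSO and 100% = wells lacking PAFAH2 protein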
PAFAH1B2 FP inh = PAFAH1B2 (human) inhibition. recombinant PAFAH1B2, FP-rhodamine activity probe, fluorescence polarization. P68402. 340,000 tested, 1.2% active. inhibition, % at 3.39 µM;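 active = inhibition above the mean of all tested compounds plus 3 SD, cut at about 24% in these data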;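 note: 0% = enzyme with DMSO and 100% = wells lacking PAFAH1B2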
pPAFAH FP inh = inhibitors of human plasma PAF acetylhydrolase (pPAFAH). Q13093. recombinant pPAFAH, FP-rhodamine probe fluorescence polarization. inhibition, % at 3.39 µM. 330,000 tested, 1.5% active. AID 463082;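 active = inhibition above the mean inhibition across the screen plus 3 SD, cut at about 25% in these data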;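 note: inhibitors block binding of the rhodamine activity-based probe so polarization drops; 0% = enzyme with DMSO and 100% = wells lacking pPAFAH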
* = called active by the depositor; . = no result given. In the library only some 2.8% were active in any assay of this set; here they are far more common.

SMILES	HTRA1 inhibitor	PAFAH1B3 inh	DAGLB inh	PAFAH2 FP inh	PAFAH1B2 FP inh	pPAFAH FP inh
COc1ccc(O)c(/C=N/NC(=O)c2ccc(CSc3nc(C)cc(C)n3)cc2)c1	0	9	2	1	16	27*
O=C(CN1C(=O)c2ccccc2S1(=O)=O)NCCc1ccc(F)cc1	-3	11	-4	-1	10	2
Nc1nnc(CC(=O)N/N=C/c2cc([N+](=O)[O-])cc(Br)c2O)s1	28	19	9	26	25*	28*
Cc1ccc(C(=O)OC(C)C(=O)NC2CCCCC2C)cc1S(=O)(=O)N1CCCCC1 (stereo not drawn)	-4	5	0	-6	4	9
N#CC1=C2N=C(N)c3ccccc3N2C2=C(C(=O)CCC2)C1c1ccccc1F (stereo not drawn)	2	4	1	20	-1	5
C=C1C(=O)O[C@@]23[C@H]1CC[C@@H](C)[C@@H]2CC[C@@]1(C)O[C@@H]31	-3	0	0	-3	9	3
COc1ccc(NS(=O)(=O)c2ccc(N3CCCC3)c(NC(=S)Nc3ccc(SC(F)F)cc3)c2)cc1	-8	-2	5	4	1	34*
COc1cc(Br)c(C(=O)c2nccc3cc(OC)c(OC)cc23)cc1OC	12	67*	-9	40*	20	14
O=C(CCNS(=O)(=O)c1ccccc1)NCCCSc1ccccc1	0	6	0	5	36*	4
O=C(CSc1ccc(-c2ccco2)nn1)c1ccccc1	5	4	-2	0	-2	34*
O=C(CCCSCCCC(=O)NN=Cc1ccccc1)NN=Cc1ccccc1	-15	4	3	9	7	.
O=c1c2cc(Br)ccc2[nH]c(=S)n1Cc1ccccn1	-4	-2	-2	6	3	-4
O=S(=O)(Nc1ccccc1-c1ccccc1)c1ccccc1	-9	7	-2	6	26*	.
Cc1c(Cl)ccc2c1NC(=O)C21NC(CCC(N)=O)[C@H]2C(=O)N(c3ccc(Cl)cc3)C(=O)[C@H]21 (stereo partly drawn)	-20	-4	1	10	-2	25*
CC1=C/C(=C\c2ccc3c(c2)OCO3)C(=O)S1	-9	4	-4	3	-5	20
COc1ccc(Cl)cc1NC(=O)CCNS(=O)(=O)c1cccc2nonc12	-11	7	0	8	5	1
Cc1cc(C)nc(SCc2ccc(C(=O)N/N=C/c3cccc(O)c3O)cc2)n1	5	37*	11	0	21	32*
CC1CCN(S(=O)(=O)c2ccc(S(=O)(=O)NCC(=O)C(C)(C)C)cc2)CC1	-4	0	0	-2	26*	2
C=CCN=c1scc(C)n1/N=C/c1ccc(O)c(O)c1	35	12	5	10	6	34*
CCOC(=O)c1cc(-c2ccccc2)sc1NC(=O)CSc1nnc(N)s1	-32	-2	-6	0	1	25*
COc1ccc([C@@H]2CC=C(C(=O)O)[C@H](c3cccc(Cl)c3)N2S(=O)(=O)c2ccc(C)cc2)cc1OC	-3	-2	4	4	8	9
O=C(COC(=O)c1cc(S(=O)(=O)N2CCOCC2)ccc1Cl)Nc1ccc(Cl)cn1	12	.	-1	.	.	.
O=C1NC(c2cccs2)C(C(=O)c2ccccc2)C(O)(C(F)(F)F)N1 (stereo not drawn)	6	3	2	3	32*	0
Cn1nnc2cc(C(=O)N3CCN(c4ccccn4)CC3)ccc21	4	-2	0	-3	0	1
Cc1cccc(N2CC(C(=O)Nc3nnc(SCc4ccccn4)s3)CC2=O)c1 (stereo not drawn)	-19	11	5	9	5	27*
SMILES	HTRA1 inhibitor	PAFAH1B3 inh	DAGLB inh	PAFAH2 FP inh	PAFAH1B2 FP inh	pPAFAH FP inh
C[C@@H]1O[C@@H](OCCC(=O)O)[C@H](O)C[C@H]1O	0	5	1	-3	-2	-4
C[C@H](CO)N1C[C@H](C)[C@H](CN(C)CC2CCCCC2)Oc2ccc(NS(=O)(=O)c3ccc(F)cc3)cc2CC1=O	-25	11	-7	5	4	30*
N/C(=N\OC(=O)CCC1CCCCC1)c1ccc([N+](=O)[O-])cc1	8	2	-3	20	25*	9
CC(NC(=O)CN(C)S(=O)(=O)c1cccc2nsnc12)c1ccccc1 (stereo not drawn)	10	3	0	1	31*	2
O=C(CSc1n[nH]c(=O)[nH]c1=O)c1ccc(Cl)cc1Cl	-4	7	2	2	30*	0
N#CCC(=O)c1sccc1-n1cccc1	11	6	9	3	11	34*
Cc1ccc(-c2nnc(Sc3nc4ccccc4o3)c3ccccc23)cc1	-17	-1	-7	6	-2	2
CC(CNC(=O)CN1C(=O)NC2(CCOc3ccccc32)C1=O)c1ccccc1 (stereo not drawn)	-3	4	3	-6	28*	-4
COc1ccc(-c2cccc3c2C2CC3CCN2C(=O)OCc2ccccc2)cc1 (stereo not drawn)	-17	4	-20	-5	7	.
CC(=O)c1nn(-c2ccc(C(F)(F)F)cc2)c(=O)[nH]c1=O	3	0	0	-1	8	-1
Cn1nnc(NC(=O)CSc2ccc(Cl)cc2)n1	2	-1	0	-8	25*	3
O=C(O)CN1C(=O)C2C3CCC(C3)C2C1=O (stereo not drawn)	1	.	-5	.	.	.
COc1cc(/C=C/C(=O)OCC(=O)Nc2ccccc2Cl)cc(OC)c1OC	2	7	-5	10	6	-3
CCOc1ccc(N(C(=O)c2ccc3c(c2)OCO3)C2C=CS(=O)(=O)C2)cc1 (stereo not drawn)	-3	8	2	0	1	8
COc1ccc(/C=N/NC(=O)c2cc(C34CC5CC(CC(C5)C3)C4)[nH]n2)cc1O	-24	-1	3	6	29*	13
CCOCCn1c2ccccc2c2nc3ccccc3nc21	-12	8	-4	4	6	-1
C=CCn1c(=O)c(C(=O)Nc2ccccc2S(N)(=O)=O)c(O)c2ccccc21	-10	1	7	9	-4	-4
CNC(=S)N(CCCn1ccnc1)Cc1c(F)cccc1Cl	6	13	-2	4	1	6
CC1CCCN(S(=O)(=O)c2ccc(NC(=O)[C@@H]3CCCN3C(=O)c3cccs3)cc2)C1 (stereo partly drawn)	-13	11	3	-2	1	30*
C=CC[C@H](CC(=O)N(CCO)Cc1ccccc1)C(=O)N[C@@H](C)COC(=O)[C@@H](CC=C)Cc1ccc(F)cc1	-9	6	3	-10	26*	4
C[C@H](CO)N1C[C@H](C)[C@H](CN(C)C(=O)Nc2ccc(F)cc2)OCc2cnnn2CCCC1=O	1	.	-4	.	.	.
O=C(CN1CCN(C(=O)C2CCCO2)CC1)Nc1ccc(Br)cc1 (stereo not drawn)	8	12	-3	6	8	9
